Here are results for 40 compounds from the supplement of paper PMC9950053.

Where a name gives a salt, the structure may show the parent alone.

This assay has as its system Danio rerio larvae (5 dpf). Kind of assay: 1-h baseline activity (% time moving, periods 1-6) minus DMSO control (percentage points); higher = more locomotor activity than DMSO larvae. The note with it: 10 µM; exposure time: 3 h pre-incubation + 3 h imaging. As to the method: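 Wild-type 5 dpf zebrafish larvae (n=48 per drug, 96-well plates, 28.5 °C) were exposed to Tocris FDA-approved library compounds at 10 µM (0.1% DMSO) for 3 h before and 3 h during imaging. Images were taken every 6 s during visual (moving coloured lines) and acoustic stimuli, and larvae were tracked with the DeepLabCut-based Z-LaP Tracker. Each behavioural measure is the treated-group mean minus the DMSO vehicle control mean (n=844), in percentage points. This mapping covers compounds with 4-character plate codes.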
On to `CCOc1nc2cccc(C(=O)O)c2n1Cc1ccc(-c2ccccc2-c2nnn[nH]2)cc1` [Candesartan], for which the 1-h baseline activity amounted to 2.98. `CCCCNc1cc(C(=O)O)cc(S(N)(=O)=O)c1Oc1ccccc1` [Bumetanide]: the 1-h baseline activity is 3. Take `O=C(c1ccc(OCCN2CCCCC2)cc1)c1c(-c2ccc(O)cc2)sc2cc(O)ccc12` [Raloxifene hydrochloride]: the 1-h baseline activity was -7.31. With `CC(C)c1nc(CN(C)C(=O)N[C@H](C(=O)N[C@@H](Cc2ccccc2)C[C@H](O)[C@H](Cc2ccccc2)NC(=O)OCc2cncs2)C(C)C)cs1` [Ritonavir], the 1-h baseline activity is -4.53. Consider `CCCc1nc2c(C)cc(-c3nc4ccccc4n3C)cc2n1Cc1ccc(-c2ccccc2C(=O)O)cc1` [Telmisartan], for which the 1-h baseline activity was -7.8. As for `CCOC(=O)C1=C(C)NC(C)=C(C(=O)OC)C1c1cccc(Cl)c1Cl` (stereo not given) [Felodipine], the 1-h baseline activity is -15.3. Under `C[C@@H](O[C@H]1OCCN(Cc2n[nH]c(=O)[nH]2)[C@H]1c1ccc(F)cc1)c1cc(C(F)(F)F)cc(C(F)(F)F)c1` [Aprepitant] stands -8.77; under `CC(C)c1ccc2oc3nc(N)c(C(=O)O)cc3c(=O)c2c1` [Amlexanox], 5.8; under `C/C(O)=C(\C#N)C(=O)Nc1ccc(C(F)(F)F)cc1` [Teriflunomide], -8.94. Under `Cc1ccc(O)c([C@H](CCN(C(C)C)C(C)C)c2ccccc2)c1` [Tolterodine L-tartrate] stands 0.455.

For the compound `C#C[C@]1(O)CC[C@H]2[C@@H]3CCC4=CC(=O)CC[C@@H]4[C@H]3CC[C@@]21CC` [Levonorgestrel], the 1-h baseline activity is -8.79.

As to `COC(=O)C1=C(C)NC(C)=C(C(=O)OC(C)C)C1c1cccc2nonc12` (stereo not given) [Isradipine], the 1-h baseline activity is -3.08. Next, `Nc1ncn([C@@H]2O[C@H](CO)[C@@H](O)[C@H]2O)c(=O)n1` [5-Azacytidine]: 2.7. Turning to `CN1CC2c3ccccc3Oc3ccc(Cl)cc3C2C1` (stereo not given) [Asenapine maleate], the 1-h baseline activity turned out to be 30.8.

For the compound `CCN(CC)CCNC(=O)c1c(C)[nH]c(/C=C2\C(=O)Nc3ccc(F)cc32)c1C` [Sunitinib malate], the 1-h baseline activity was -14. Under `CN(C)CCC[C@@]1(c2ccc(F)cc2)OCc2cc(C#N)ccc21` [Escitalopram oxalate] stands -24.4. Turning to `CCOC(=O)[C@H](CCc1ccccc1)N[C@@H](C)C(=O)N1[C@H](C(=O)O)C[C@@H]2CCC[C@@H]21` [Ramipril], the 1-h baseline activity stood at 1.29. As to `CN1CC[C@@H](NC(=O)Nc2ccc(C#N)cc2)C[C@@H]1c1nc2ccccc2[nH]1`, the 1-h baseline activity was -10. With `Nc1nc(Cl)nc2c1ncn2[C@@H]1O[C@H](CO)[C@@H](O)[C@@H]1F` [Clofarabine], the 1-h baseline activity was -5.31.

For `CC(C)(C#N)c1cc(Cn2cncn2)cc(C(C)(C)C#N)c1` [Anastrozole], the 1-h baseline activity is 1.59. Turning to `CC1CNc2c(cccc2S(=O)(=O)N[C@@H](CCCNC(=N)N)C(=O)N2CC[C@@H](C)C[C@@H]2C(=O)O)C1` (stereo not given in full) [Argatroban], the 1-h baseline activity is 3.52. Turning to `CN1CCN(CCCN2c3ccccc3Sc3ccc(Cl)cc32)CC1` [Prochlorperazine dimaleate], the 1-h baseline activity came out at 4.26. Next, `Nc1nc(NC2CC2)c2ncn([C@H]3C=C[C@@H](CO)C3)c2n1` [Abacavir hemisulfate]: 6.96. Turning to `CN(CCOc1ccc(CC2SC(=O)NC2=O)cc1)c1ccccn1` (stereo not given) [Rosiglitazone], the 1-h baseline activity was -1.36. As for `COc1c(C)c2c(c(O)c1C/C=C(\C)CCC(=O)O)C(=O)OC2` [Mycophenolic acid], the 1-h baseline activity is 1.89. Under `CCc1c2c(nc3ccc(OC(=O)N4CCC(N5CCCCC5)CC4)cc13)-c1cc3c(c(=O)n1C2)COC(=O)[C@]3(O)CC` stands -6.2; under `COc1cc2ncnc(Nc3ccc(F)c(Cl)c3)c2cc1OCCCN1CCOCC1` [Iressa], -6.95; under `CC(C)CN(C[C@@H](O)[C@H](Cc1ccccc1)NC(=O)O[C@H]1CO[C@H]2OCC[C@H]21)S(=O)(=O)c1ccc(N)cc1` [Darunavir], 10.3. In the case of `CC[C@H](C)C(=O)O[C@H]1C[C@@H](C)C=C2C=C[C@H](C)[C@H](CC[C@@H]3C[C@@H](O)CC(=O)O3)[C@H]21` [Lovastatin], the 1-h baseline activity was -3.77. Take `CN1CCN2c3ncccc3Cc3ccccc3C2C1` (stereo not given) [Mirtazapine]: the 1-h baseline activity was 11.7.

Take `Nc1nc(F)nc2c1ncn2[C@@H]1O[C@H](CO)[C@@H](O)[C@@H]1O` [Fludarabine]: the 1-h baseline activity amounted to 4.33. For `CC(C)(C)NC(=O)[C@@H]1C[C@@H]2CCCC[C@@H]2CN1C[C@@H](O)[C@H](Cc1ccccc1)NC(=O)[C@H](CC(N)=O)NC(=O)c1ccc2ccccc2n1` [Saquinavir mesylate], the 1-h baseline activity is -10.4.

For `CCOC(=O)c1ncn2c1CN(C)C(=O)c1cc(F)ccc1-2` [Flumazenil], the 1-h baseline activity was 1.03.

In the case of `Clc1ccccc1C(c1ccccc1)(c1ccccc1)n1ccnc1` [Clotrimazole], the 1-h baseline activity was -22.9. Next, `COc1ccccc1OCCNCC(O)COc1cccc2[nH]c3ccccc3c12` (stereo not given) [Carvedilol]: -12.4; `Nc1nc2c(ncn2COCCO)c(=O)[nH]1` [Acyclovir]: -2.63; `Clc1ccc(COC(Cn2ccnc2)c2ccc(Cl)cc2Cl)c(Cl)c1` (stereo not given) [Miconazole nitrate]: -19.7. On to `COc1cc2nc(N3CCN(C(=O)c4ccco4)CC3)nc(N)c2cc1OC` [Prazosin hydrochloride], for which the 1-h baseline activity is -4.14. Under `Cc1cccc(C)c1OCC(C)N` (stereo not given) [Mexiletine hydrochloride] stands 3.37; under `CC(C)(C(=O)c1cccnc1)c1cccnc1` [Metyrapone], -9.17.
